The text below walks through data of PubChem BioAssay (NCI).

Experiment [1] can be described thus: NCI Yeast Anticancer Drug Screen. Data for the rad50 strain (AID 155).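 Further: 0% = growth of vehicle-only cultures of the same strain.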 The note with it: S. cerevisiae rad50 strain growth inhibition, active compounds read high. In a few lines:
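Relative growth inhibition (compound vs vehicle) was measured in yeast with a defined repair-gene alteration.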

Experiment [2] can be described thus: NCI Yeast Anticancer Drug Screen. Data for the mec2-1 strain (AID 157). Particulars: S. cerevisiae mec2-1 strain, active compounds read high. In short, it runs like this: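 Each compound was tested on mec2-1 yeast, a strain altered in DNA damage repair or cell cycle control. Growth inhibition is reported relative to vehicle.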
The nature of experiment [3]: NCI Yeast Anticancer Drug Screen. Data for the sgs1 mgt1 strain (AID 161).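 Further: 0% = growth of cultures given vehicle only.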 The note with it: S. cerevisiae sgs1 mgt1 strain, active compounds read high. In short, it runs like this:
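Genetically altered yeast, compound exposure, growth inhibition relative to vehicle.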

The nature of experiment [4]: NCI Yeast Anticancer Drug Screen. Data for the cln2 rad14 strain (AID 165).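 Further: 0% = growth equal to vehicle treated cultures.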 The note with it: S. cerevisiae cln2 rad14 strain, active compounds read high. In a few lines: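 Test compounds were added to cln2 rad14 yeast cultures; inhibition of growth was then determined by comparison with vehicle treatment.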
Experiment [5] in a line: NCI Yeast Anticancer Drug Screen. Data for the bub3 strain (AID 167). The note with it: S. cerevisiae bub3 mutant strain, active compounds read high. In short, it runs like this: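 Screening used yeast with an engineered genetic alteration affecting cell cycle control. Compound-exposed cultures were compared with vehicle cultures, and reduced growth was taken as inhibition.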

A short description of experiment [6]: NCI Yeast Anticancer Drug Screen. Data for the mlh1 rad18 strain (AID 175). The note with it: S. cerevisiae mlh1 rad18 strain growth inhibition, active compounds read high. In short, it runs like this:
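Inhibition values reflect reduced growth of mutant yeast versus vehicle-treated controls following compound exposure; the mutations affect DNA damage repair.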

[7] abbreviates: at 5.0 µM (retest, dose inferred, filed as 0.5).
The mark [8] stands for this setting: at 50.0 µM (retest, dose inferred, filed as 5.0).

About 79,000 compounds went through this panel and 15% of them were active in at least one assay; those are over-represented in the sample as a whole. Values without a mark were called inactive. Calls of active or inactive are those of the source. No stated cut-off is given here; in the data, active means growth inhibition above about 70%; inactive means the rest.

For `O=c1cc(Cl)c(Cl)nn1-c1ccccc1`, the growth inhibition was 9% in experiment [1] (setting [7]); 80% (active) in experiment [1] (setting [8]); 89.2% (active) in experiment [1] (at 50.0 µM); 12% in experiment [2] (setting [7]); 75% (active) in experiment [2] (setting [8]); 50.5% in experiment [2] (at 50.0 µM). Also, the growth inhibition in experiment [3] (setting [7]) was 7%; in experiment [3] (setting [8]) it was 71% (active); in experiment [3] (at 50.0 µM) it was 40.3%; in experiment [4] (setting [7]), 6%; in experiment [4] (setting [8]), 60%; in experiment [4] (at 50.0 µM), 71.8% (active). Also, the growth inhibition in experiment [5] (setting [7]) was 4%; in experiment [5] (setting [8]), 84% (active); in experiment [5] (at 50.0 µM), 45.5%; in experiment [6] (setting [7]) it was 2%; in experiment [6] (setting [8]), 86% (active); in experiment [6] (at 50.0 µM), 41.2%.
Turning to `CCCC/C(=C\c1cc(Cl)c(O)c(Cl)c1)C(=O)O`, the growth inhibition in experiment [1] (setting [7]) is 4%; in experiment [1] (setting [8]), 79% (active); in experiment [1] (at 50.0 µM) it was 59.5%; in experiment [2] (setting [7]) it was 2%; in experiment [2] (setting [8]), 79% (active); in experiment [2] (at 50.0 µM), 70.8% (active). Further, the growth inhibition in experiment [3] (setting [7]) is 2%; in experiment [3] (setting [8]), 82% (active); in experiment [3] (at 50.0 µM), 71.8% (active); in experiment [4] (setting [7]), -5%; in experiment [4] (setting [8]) it was 76% (active); in experiment [4] (at 50.0 µM) it was 72.4% (active). In addition, the growth inhibition was 1% in experiment [5] (setting [7]); 79% (active) in experiment [5] (setting [8]); 56% in experiment [5] (at 50.0 µM); -16% in experiment [6] (setting [7]); 85% (active) in experiment [6] (setting [8]); 87.5% (active) in experiment [6] (at 50.0 µM).
For `c1ccc2c(c1)-c1cccc3cncc-2c13`, the growth inhibition in experiment [1] (setting [7]) was 45%; in experiment [1] (setting [8]), 62%; in experiment [1] (at 50.0 µM), 90.7% (active); in experiment [2] (setting [7]), 52%; in experiment [2] (setting [8]) it was 53%; in experiment [2] (at 50.0 µM) it was 92.6% (active). Further, the growth inhibition was 19% in experiment [3] (setting [7]); 98% (active) in experiment [3] (setting [8]); 92.6% (active) in experiment [3] (at 50.0 µM); 69% in experiment [4] (setting [7]); 99% (active) in experiment [4] (setting [8]); 90.9% (active) in experiment [4] (at 50.0 µM). The growth inhibition in experiment [5] (setting [7]) is 53%; in experiment [5] (setting [8]), 99% (active); in experiment [5] (at 50.0 µM) it was 91.2% (active); in experiment [6] (setting [7]), 33%; in experiment [6] (setting [8]), 52%; in experiment [6] (at 50.0 µM), 91.2% (active).
In the case of `CCOC(=O)C(C)(C)C`, the growth inhibition is 0% in experiment [1] (setting [7]); 29% in experiment [1] (setting [8]); 15.8% in experiment [1] (at 50.0 µM); 3% in experiment [2] (setting [7]); 16% in experiment [2] (setting [8]); -8.2% in experiment [2] (at 50.0 µM). Further, the growth inhibition in experiment [3] (setting [7]) was 2%; in experiment [3] (setting [8]), 12%; in experiment [3] (at 50.0 µM), 14.4%; in experiment [4] (setting [7]), 0%; in experiment [4] (setting [8]), 11%; in experiment [4] (at 50.0 µM) it was 25.6%. For the same molecule, the growth inhibition in experiment [5] (setting [7]) was 2%; in experiment [5] (setting [8]) it was 29%; in experiment [5] (at 50.0 µM), 73% (active); in experiment [6] (setting [7]) it was 3%; in experiment [6] (setting [8]) it was 16%; in experiment [6] (at 50.0 µM) it was 23.3%.
As for `CCCCCCCCCCCCCCCCCc1nnc(N)o1`, the growth inhibition was 1% in experiment [1] (setting [7]); 24% in experiment [1] (setting [8]); -11.8% in experiment [1] (at 50.0 µM); 7% in experiment [2] (setting [7]); 33% in experiment [2] (setting [8]); -0.5% in experiment [2] (at 50.0 µM). The growth inhibition in experiment [3] (setting [7]) is 18%; in experiment [3] (setting [8]) it was 51%; in experiment [3] (at 50.0 µM), 19%; in experiment [4] (setting [7]), 1%; in experiment [4] (setting [8]), 36%; in experiment [4] (at 50.0 µM), 45.6%. The growth inhibition is 6% in experiment [5] (setting [7]); 40% in experiment [5] (setting [8]); 11.2% in experiment [5] (at 50.0 µM); 6% in experiment [6] (setting [7]); 25% in experiment [6] (setting [8]); -3.6% in experiment [6] (at 50.0 µM).
As for `O=S1(=O)CCc2ccccc2C(Br)C1Br` (stereo not drawn), the growth inhibition is 13% in experiment [1] (setting [7]); 98% (active) in experiment [1] (setting [8]); 100% (active) in experiment [1] (at 50.0 µM); 7% in experiment [2] (setting [7]); 99% (active) in experiment [2] (setting [8]); 99.6% (active) in experiment [2] (at 50.0 µM). In addition, the growth inhibition in experiment [3] (setting [7]) is 15%; in experiment [3] (setting [8]) it was 12%; in experiment [3] (at 50.0 µM), 99.5% (active); in experiment [4] (setting [7]), 17%; in experiment [4] (setting [8]), 99% (active); in experiment [4] (at 50.0 µM), 98.3% (active). For the same molecule, the growth inhibition in experiment [5] (setting [7]) is -6%; in experiment [5] (setting [8]), 99% (active); in experiment [5] (at 50.0 µM), 98.2% (active); in experiment [6] (setting [7]), 10%; in experiment [6] (setting [8]), 99% (active); in experiment [6] (at 50.0 µM), 99.3% (active).
